40 molecules from PubChem BioAssay (EPA / NIEHS) can be followed below.

Results filed as inconclusive are left out. Activity calls are given as the source filed them. How the source made its calls: active means hit-call score of the fitted dose curve at least 0.9, where 1 is the maximum; inconclusive means response in the unintended direction; inactive means score below 0.9.

Broadly, the AC50 is the midpoint of the concentration-response curve, whichever way the signal moves.

This test can be described thus: Tanguay_ZF_120hpf_CFIN_legacy: (Legacy) Oregon State University Tanguay Lab 120 Hour Post-fertilization zebrafish Assay for Caudal Fin Malformation (AID 2283649). The protocol:
Tanguay_ZF_120hpf_legacy is a whole embryo, multiplexed endpoint assay using zebrafish larvae exposed for 120 hours post fertilization on a 96-well plate.Tanguay_ZF_120hpf_CFIN_legacy is one of one assay component(s) measured or calculated from the Tanguay_ZF_120hpf_legacy assay. It is designed to make measurements of zebrafish development as detected with brightfield microscopy of developing zebrafish embryos.Data from the assay component Tanguay_ZF_120hpf_CFIN_legacy was analyzed into 1 assay endpoints. This assay endpoint, Tanguay_ZF_120hpf_CFIN_legacy, was analyzed in the positive analysis fitting direction relative to DMSO as the negative control and baseline of activity. Using a type of morphology reporter, gain-of-signal activity can be used to understand changes in developmentals as they relate to the whole embryo. To generalize the intended target to other relatable targets, this assay endpoint is annotated to the zebrafish development intended target family, where the subfamily is caudal fin morphogenesis.
Zebrafish husbandry: Tropical 5D wild-type adult zebrafish were housed in at an approximate density of 1000 per 100 gallon tank at the Sinnhuber Aquatic Research Laboratory, Oregon State University, Corvallis, OR. Each tank was kept at standard laboratory conditions of 28C on a 14-h light/10-h dark photoperiod in fish water consisting of reverse osmosis water supplemented with a commercially available salt (Instant Ocean). Spawning funnels were placed into the tanks the night prior, and embryos were collected and staged. To increase bioavailability, the chorion was enzymatically removed using pronase (63.6mg/ml, >/= 3.5U/mg, Sigma-Aldrich: P5147) at 4 hours post fertilization (hpf) using a custom automated dechorionator.Chemical exposures: Six hpf dechorionated embryos were placed 1 embryo per well in a 96-well plate prefilled with 90 ul of EM using automated embryo placement systems (AEPS). Ten microliters of each row of dilution plate 2 was added to 2 exposure plates. The final DMSO concentration used was 0.64% (vol/vol). Thirty-two embryos were also exposed to 5uM trimethyltin chloride (positive control). Plates were sealed to prevent evaporation and foil covered to reduce light exposure and kept in a 28C incubator. Embryos were statically exposed until 120 hpf. At 24 hpf, embryos were assessed for photomotor response using a custom photomotor response analysis tool (PRAT) and for developmental toxicity endpoints (MO24: mortality at 24 hpf, DP: developmental progression, SM: spontaneous movement, and NC: notochord distortion). At 120 hpf, locomotor activity was measured using Viewpoint Zebralab and assessed for 18 endpoints. Zebrafish acquisition and analysis program (ZAAP), a custom program designed to inventory, acquire, and manage zebrafish data, was used to collect developmental endpoints as either present or absent (i.e., binary responses were recorded). If mortality occurred for an embryo (at either 24 or 120 hpf), the non-mortality endpoints were not measured.
Take `Cc1cc(=O)[nH]c(=S)[nH]1`: the result was inactive.

Consider `Cc1ccc2ncccc2c1`, for which the call was inactive. Consider `NS(=O)(=O)c1cc2c(cc1Cl)NCNS2(=O)=O`, for which the result was inactive.

Consider `COc1ccc(C)cc1N`, for which the molecule was called inactive. Turning to `CN1CCCC1=O`, the result was inactive.

On to `CCCCCCCCCCCC(=O)OC`, for which the result was inactive. On the same count and under the same terms, the value for `NCC1(Cc2noc(=O)[nH]2)CCCCC1` was “inactive”. Same read-out and setting: the value for `CCOC(=O)CCC(=O)OCC` was “inactive”. `COC(=O)c1ccc(O)cc1`: the molecule was classed as inactive. Consider `COCCOC[C@H](CC1(C(=O)NC2CCC(C(=O)O)CC2)CCCC1)C(=O)Oc1ccc2c(c1)CCC2` (stereo not given in full), for which the molecule was classed as inactive.

With `Oc1ccc2ccccc2c1N=Nc1ccccc1`, the molecule was called inactive.

On to `CC(=O)Oc1ccccc1C(=O)O`, for which the molecule was classed as inactive. Still for that read-out and setting: in the case of `CCCCCCCC=O` it was “inactive”.

For the molecule `CCCCCCCCCCCCCO`, the outcome was inactive. For `O=c1c(O)c(-c2ccc(O)c(O)c2)oc2cc(O)cc(O)c12`, the molecule was called inactive.

Consider `Oc1ccc2c(c1)OC[C@@H](N1CCC(O)(c3ccc(F)cc3)CC1)[C@H]2O`, for which the result was inactive. In the case of `Cc1ccc(C)c(O)c1C`, the result was inactive. Still for that read-out and setting: in the case of `COc1cc(C=O)ccc1O` it was “inactive”. `CCc1c(C(=O)NN2CCCCC2)nn(-c2ccc(Cl)cc2Cl)c1-c1ccc(Br)cc1`: the outcome was inactive.

Consider `CCCCCC(=O)O`, for which the call was inactive. For `CC=Cc1ccc(O)c(OC)c1`, the call was inactive. As for `CC(=O)OCCOCCOCCOC(C)=O`, the molecule was called inactive.

In the case of `O=C(N[C@@H](Cc1ccccc1)[C@@H](O)C(=O)N1C[C@@H](O)[C@@H](O)C1)c1cc2cc(Cl)ccc2[nH]1`, the molecule was called inactive. Still for that read-out and setting: in the case of `Cc1cccc(Nc2cc(Cl)nc(SCC(=O)O)n2)c1C` it was “inactive”; in that of `CC(=O)OC/C=C(\C)CCC=C(C)C`, “inactive”; in that of `CC(=O)C(C)=CC1C(C)=CCCC1(C)C` (stereo not given), “inactive”. In the case of `CC1=C(/C=C/C(C)=C/C=C/C(C)=C/CO)C(C)(C)CCC1`, the molecule was called inactive. Turning to `CCCCC(CC)COC(=O)CC(C(=O)OCC(CC)CCCC)S(=O)(=O)O` (stereo not given), the molecule was called inactive.

For `Cc1ccc(C(C)C)c(O)c1`, the result was inactive.

Consider `Nc1ccc(S(=O)(=O)c2ccc(N)cc2)cc1`, for which the molecule was classed as inactive. Consider `NC(=O)Cn1c(=O)cc(CCN2CCN(c3nccc4sccc34)CC2)c2ccc(F)cc21`, for which the molecule was classed as inactive.

As to `Clc1cc(Cl)c(Cl)cc1Cl`, the molecule was called inactive. Consider `Cc1nc(-c2ccc3c(c2)CCN(CCC2CCC(NC(=O)/C=C/c4ccc(F)cc4)CC2)CC3)no1` (stereo not given), for which the result was inactive.

Regarding `FC(F)(F)C(F)(F)C(F)(F)C(F)(F)C(F)(F)C(F)(F)CCI`, the outcome was inactive. As to `CC(CO)OC(C)CO` (stereo not given) (tested in a mixture with another compound), the molecule was classed as inactive. With `COc1ccc(S(=O)(=O)N2C(=O)[C@@](c3ccccc3OC)(N3C[C@H](O)C[C@H]3C(=O)N(C)C)c3cc(Cl)ccc32)c(OC)c1`, the molecule was called inactive.

As to `COc1cc(S(=O)(=O)O)c(C)cc1N=Nc1c(O)ccc2cc(S(=O)(=O)O)ccc12`, the outcome was inactive.

Turning to `CCOC(=O)C(C)(C)Oc1ccc(Cl)cc1`, the half-maximal activity concentration (AC50) is 69.7 µM (active). Consider `Cc1ccc(Cl)cc1`, for which the call was inactive.

Turning to `COc1cc(-c2nc(NC(=O)c3cc4cc(C)cc(C)c4n3CC(=O)O)sc2CCC2CCCCC2)c(OC)cc1Cl`, the outcome was inactive.
